Results from the antibiotic and cytotoxicity screens of Wong et al. (2023).
Screen size: about 39,000 compounds; about 3,300 (8.5%) were called active. For the sample, actives were picked, then their nearest neighbours and some compounds at random.

Each compound was assayed on HepG2 (assay: cytotoxicity call (relative viability < 0.9)). Conditions: 10 µM.

**Q.** For `N#Cc1cnccn1`, which cytotoxicity call is on record?
**A.** Its cytotoxicity call is “inactive”.

**Q.** How did the cytotoxicity call turn out when `Cc1cc(C)nc(NC2=NCCN2)n1` was run?
**A.** Its cytotoxicity call is “inactive”.

**Q.** `NC(=O)c1cc([N+](=O)[O-])cc([N+](=O)[O-])c1` [listing 2 of 2 here] was tested. Which cytotoxicity call did it give?
**A.** Its cytotoxicity call is “inactive”.

**Q.** `CCC(C(N)=O)N1CCCC1=O` (centres undefined) was tested. Which cytotoxicity call did it give?
**A.** The cytotoxicity call was “inactive”.

**Q.** For `N#Cc1c(Cl)c(Cl)c(Cl)c(C#N)c1Cl`, which cytotoxicity call is on record?
**A.** Its cytotoxicity call is “active”.

**Q.** `O=C(NC[C@H]1CC[C@]2(CNCCOC2)O1)c1ccnnc1` was tested. Which cytotoxicity call did it give?
**A.** Its cytotoxicity call is “inactive”.

**Q.** For `CC[C@@H](C)C(=O)O[C@@H]1C[C@@]2(C)[C@H](c3ccoc3)OC(=O)C[C@]23O[C@@]2(C)O[C@]34[C@H](OC(=O)C(C)C)[C@@]3(O)[C@@H](OC(=O)[C@@]5(C)O[C@@H]5C)[C@@]5(C)C[C@]3(O)[C@@](C)([C@H]5CC(=O)OC)[C@@]14O2`, which cytotoxicity call is on record?
**A.** The cytotoxicity call was “inactive”.

**Q.** For `CC[C@@H](N)[C@@H](O)c1ccc(O)c(O)c1`, which cytotoxicity call is on record?
**A.** Its cytotoxicity call is “inactive”.

**Q.** `COc1ccc2c3c([nH]c2c1)C(C)=NCC3` was tested. Which cytotoxicity call did it give?
**A.** Its cytotoxicity call is “inactive”.

**Q.** With `CC(C)C[C@@H]1C(=O)N2CCC[C@@H]2[C@]2(O)O[C@@](NC(=O)[C@@H]3C=C4c5cccc6[nH]c(Br)c(c56)C[C@@H]4N(C)C3)(C(C)C)C(=O)N12` as the compound, how does the cytotoxicity call read?
**A.** The cytotoxicity call was “inactive”.

**Q.** How did the cytotoxicity call turn out when `Cn1c(CCN)nc2ccccc21` was run?
**A.** The cytotoxicity call was “inactive”.

**Q.** For `O=C1[O][SbH]23[O]C(=O)C([O]2)C2[O][SbH]4([O]C(=O)C([O]4)C1[O]3)[O]C2=O`, which cytotoxicity call is on record?
**A.** The cytotoxicity call was “active”.

**Q.** How did the cytotoxicity call turn out when `O[C@H]1CNC[C@@H]1N1CCCC1` was run?
**A.** Its cytotoxicity call is “inactive”.

**Q.** How did the cytotoxicity call turn out when `NC(=O)c1cn([C@H]2O[C@@H](CO)[C@H](O)[C@@H]2O)c2ncnc(N)c12` was run?
**A.** Its cytotoxicity call is “active”.

**Q.** `C[C@@]1(O)[C@H](O)[C@@H](CO)O[C@H]1n1ccc2c(N)ncnc21` was tested. Which cytotoxicity call did it give?
**A.** The cytotoxicity call was “inactive”.

**Q.** For `O[C@H]1CNC[C@@H]1N1CCCCC1`, which cytotoxicity call is on record?
**A.** Its cytotoxicity call is “inactive”.

**Q.** For `CCN1C[C@]2(OC(=O)c3ccccc3NC(C)=O)CC[C@@H](OC)[C@@]34[C@H]5C[C@@H]6[C@@H](OC)C[C@](O)([C@@H](C[C@@H]23)[C@@H]14)[C@]5(O)[C@H]6OC`, which cytotoxicity call is on record?
**A.** The cytotoxicity call was “inactive”.

**Q.** Which cytotoxicity call does the source give for `C=CCc1ccc2c(c1)OCO2` here?
**A.** Its cytotoxicity call is “active”.

**Q.** `O=[N+]([O-])C(Br)(CO)CO` [listing 2 of 2 here] was tested. Which cytotoxicity call did it give?
**A.** Its cytotoxicity call is “active”.

**Q.** With `CC(C)[C@@H](Br)C(=O)NC(N)=O` as the compound, how does the cytotoxicity call read?
**A.** The cytotoxicity call was “inactive”.

**Q.** How did the cytotoxicity call turn out when `N#[N+]CC(=O)CC[C@H](N)C(=O)O` was run?
**A.** Its cytotoxicity call is “inactive”.

**Q.** For `CC(C)[C@@]1(NC(=O)[C@@H]2C[C@@H]3c4cccc5[nH]cc(c45)C[C@H]3N(C)C2)O[C@@]2(O)[C@@H]3CCCN3C(=O)[C@H](Cc3ccccc3)N2C1=O`, which cytotoxicity call is on record?
**A.** The cytotoxicity call was “inactive”.

**Q.** `NC(=O)c1cc([N+](=O)[O-])cc([N+](=O)[O-])c1` [listing 1 of 2 here] was tested. Which cytotoxicity call did it give?
**A.** The cytotoxicity call was “inactive”.

**Q.** `C[C@H](CO)N1C[C@H](C)[C@@H](CN(C)C(=O)Oc2ccccc2)OCc2ccccc2-c2c(n(C)c3ccccc23)C1=O` was tested. Which cytotoxicity call did it give?
**A.** The cytotoxicity call was “inactive”.

**Q.** How did the cytotoxicity call turn out when `CN1CC(=O)N(c2cccnc2)C[C@]12CCNC2` was run?
**A.** Its cytotoxicity call is “inactive”.

**Q.** For `C1COC2(CN1)CNC2`, which cytotoxicity call is on record?
**A.** Its cytotoxicity call is “inactive”.

**Q.** How did the cytotoxicity call turn out when `O=C1NC2(CCNCC2)C[C@@H]1c1ccncc1` was run?
**A.** The cytotoxicity call was “inactive”.

**Q.** How did the cytotoxicity call turn out when `COc1cc2c(cc1OC)C1C(=O)c3ccc4c(c3OC1CO2)CC(C(C)C)O4` (centres undefined) was run?
**A.** Its cytotoxicity call is “active”.

**Q.** `O=[N+]([O-])C(Br)(CO)CO` [listing 1 of 2 here] was tested. Which cytotoxicity call did it give?
**A.** Its cytotoxicity call is “active”.

**Q.** `c1cc2c(c(N3CCNCC3)c1)OCCO2` was tested. Which cytotoxicity call did it give?
**A.** Its cytotoxicity call is “inactive”.

**Q.** For `C[C@H](CO)N1C[C@H](C)[C@H](CN(C)C(=O)Oc2cccc3ccccc23)OCc2cn(nn2)CCCC1=O`, which cytotoxicity call is on record?
**A.** Its cytotoxicity call is “inactive”.

**Q.** Which cytotoxicity call does the source give for `C1CO[C@@]2(C1)CCNC2` here?
**A.** The cytotoxicity call was “inactive”.

**Q.** How did the cytotoxicity call turn out when `CN1C(=O)N(C)C2C1N(C)C(=O)N2C` (centres undefined) was run?
**A.** Its cytotoxicity call is “inactive”.

**Q.** `CN1CC(CNC(=O)OCc2ccccc2)CC2c3cccc4c3c(cn4C)CC21` (centres undefined) was tested. Which cytotoxicity call did it give?
**A.** The cytotoxicity call was “active”.

**Q.** For `COC(=O)C[C@](O)(CCC(C)(C)O)C(=O)O[C@@H]1C(OC)=C[C@]23CCCN2CCc2cc4c(cc2[C@H]13)OCO4`, which cytotoxicity call is on record?
**A.** The cytotoxicity call was “active”.

**Q.** `O=C1C=C2C=CC3CC2(O1)C1CCCCN31` (centres undefined) was tested. Which cytotoxicity call did it give?
**A.** The cytotoxicity call was “active”.

**Q.** With `Nc1nc(=O)c2ncn([C@H]3O[C@@H](COP(=O)(O)OP(O)(O)=S)[C@H](O)[C@@H]3O)c2[nH]1` as the compound, how does the cytotoxicity call read?
**A.** Its cytotoxicity call is “inactive”.

**Q.** For `O=c1[nH]c2ccccc2n1C1CCN(Cc2ccc(-c3nc4cc5[nH]cnc5cc4nc3-c3ccccc3)cc2)CC1`, which cytotoxicity call is on record?
**A.** Its cytotoxicity call is “active”.

**Q.** Which cytotoxicity call does the source give for `C[C@H]1C[C@@H]2CNC[C@@H]2O1` here?
**A.** The cytotoxicity call was “inactive”.

**Q.** How did the cytotoxicity call turn out when `CCOC(=O)c1c(CN2CCN(Cc3ccccc3)CC2)n(Cc2ccccc2)c2cc(Br)c(O)cc12` was run?
**A.** Its cytotoxicity call is “inactive”.

**Q.** How did the cytotoxicity call turn out when `O=C(c1ccco1)N1[C@@H]2CC[C@H]1CNC2` was run?
**A.** Its cytotoxicity call is “inactive”.

**Q.** Which cytotoxicity call does the source give for `CN(C)[C@@H]1C(=O)[C@@H](C(N)=O)C(=O)[C@@]2(O)C(=O)[C@H]3C(=O)c4c(O)ccc(Cl)c4[C@@](C)(O)[C@H]3C[C@@H]12` here?
**A.** Its cytotoxicity call is “inactive”.

**Q.** `Cc1ccc2cc3c(ccc4ccccc43)c3c2c1CC3` was tested. Which cytotoxicity call did it give?
**A.** The cytotoxicity call was “active”.

**Q.** Which cytotoxicity call does the source give for `CC[C@@H](C(=O)[C@@H](C)[C@@H](O)[C@H](C)[C@@H]1O[C@@H]([C@@H](CC)C(=O)O)CC[C@@H]1C)[C@H]1O[C@]2(C=C[C@@H](O)[C@]3(CC[C@@](C)([C@H]4CC[C@](O)(CC)[C@H](C)O4)O3)O2)[C@H](C)C[C@@H]1C` here?
**A.** The cytotoxicity call was “inactive”.

**Q.** `C[N+](C)(C)CC(=O)[O-].Cl` was tested. Which cytotoxicity call did it give?
**A.** The cytotoxicity call was “inactive”.

**Q.** `Cc1ccc(OC(=O)N(C)C[C@@H]2OCc3ccccc3-c3c(n(C)c4ccccc34)C(=O)N([C@H](C)CO)C[C@@H]2C)cc1` was tested. Which cytotoxicity call did it give?
**A.** Its cytotoxicity call is “inactive”.

**Q.** With `CN[C@@H]1[C@@H](O)[C@@H](O[C@@H]2[C@H](O)[C@@H](O[C@H]3O[C@H]([C@@H](C)O)[C@@H](O)[C@H](O)[C@H]3N)[C@H](N)C[C@@H]2N)OC[C@]1(C)O` as the compound, how does the cytotoxicity call read?
**A.** Its cytotoxicity call is “inactive”.

**Q.** `CN(CC[C@@H](N)CC(=O)N[C@H]1C=C[C@H](n2ccc(N)nc2=O)O[C@@H]1C(=O)O)C(=N)N` was tested. Which cytotoxicity call did it give?
**A.** Its cytotoxicity call is “inactive”.

**Q.** How did the cytotoxicity call turn out when `O=c1n(Cl)c(=O)n(Cl)c(=O)n1Cl` was run?
**A.** Its cytotoxicity call is “inactive”.
